Consider 40 molecules from PubChem BioAssay (NCI).

Each structure is given as a SMILES string. Several values for one entry are separate records, joined by “and”; a condition that tells them apart may be missing. Identical values can stand only once. The panel holds about 83,000 compounds, 20% with a hit somewhere; the sample as a whole holds those more often.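 Percent growth is the endpoint: 0 to 100 indicates growth inhibition (40 means 60% inhibition), 0 means no net growth, and negative values indicate cell death.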 Activity calls are given as the source filed them. How the source made its calls: active means growth percent below 10; inactive means the rest.

In this assay the test system is MDA-MB-468 breast. The assay is described as follows: NCI-60 one-dose screen, 48 h (100 = growth as untreated, 0 = no growth, -100 = all killed). Conditions: 10 µM unless noted.
Take `CCCC1CCCCN1C(=O)OCC(C)C` (stereo not given): the growth is 97.4% (inactive).

On to `COc1ccc(-c2nc(NCCO)[nH]c(=O)c2C#N)cc1`, for which the growth is 112% (inactive).

With `Cc1ccc(-c2cc(C(=O)N3N=C(c4ccc(N)cc4)CC3c3ccc(Cl)cc3)c3ccccc3n2)cc1` (stereo not given), the growth is 14.1% (inactive).

In the case of `C[C@@H]1CC[C@@H]2[C@@H]1[C@H](OC(=O)c1ccc3ccccc3c1)[C@]1(C3CCCCC3)C[C@@H](OC(=O)CO)[C@@]2(C)O1`, the growth was 63.6% (inactive).

Regarding `CSc1nc(Nc2cccc(NC(=O)CCl)c2)c(C#N)c(-c2cccc([N+](=O)[O-])c2)n1`, the growth is -10.8% (active).

Take `CCN1C(=O)c2ccc3c4c(ccc(c24)C1=O)C(=O)N(CCCNCc1ccccc1OC)C3=O`: the growth was -71.4% (active).

Take `CNC(=O)c1cc(Oc2ccc(NC(=O)c3nc(S(C)(=O)=O)sc3-c3ccc(F)cc3)cc2)ccn1`: the growth is -4.37% (active).

As to `CC(=O)c1cc(O)ccc1O`, the growth is 98.3% (inactive).

Take `Cc1ccc(NCSc2ccc(Cl)cc2)cc1`: the growth is -0.979% (active) and 43.6% (inactive).

For the molecule `CCCCCCCC[C@@H](O)CC(=O)N[C@@H](CC(N)=O)C(=O)N[C@@H](CCC(N)=O)C(=O)N[C@@H](CC(=O)c1cc(C)cc(O)c1C(=O)c1c(O)cccc1O)CC(C)C`, the growth was 3.34% (active).

Turning to `COc1cc(OC)c2c(=O)c3c(CC=C(C)C)cc(OC)c(O)c3oc2c1`, the growth is 110% (inactive).

With `CCOC(=O)/C=C/c1c(C)[nH]c(=O)[nH]c1=O`, the growth was 72.8% (inactive).

For `CCCCN(CCCC)CCCn1c(-c2ccccc2)ccc1-c1ccccc1`, the growth is 43% (inactive).

Consider `CCCCCCCCCCCCCCn1cc(C2=C(c3coc4ccc(OC)cc34)C(=O)NC2=O)c2ccccc21`, for which the growth was 104% (inactive).

For the molecule `COc1ccc(OC)c(/C=C2\Oc3cc(OCCN4CCCC4)ccc3C2=O)c1`, the growth is 98.9% (inactive).

As to `O=C(CC(=O)c1ccccc1O)c1ccccc1`, the growth is 71.9% (inactive).

`COc1c2ccccc2c(OC)c2[nH]c(=O)ccc12`: the growth was 60.9% (inactive).

`COc1ccc(S(=O)(=O)c2ccc(F)cc2)cc1`: the growth is 105% (inactive).

In the case of `N=C1c2nc3n(c2C(=O)c2nc4n(c21)CCCC4)CCCC3`, the growth is 68.1% (inactive).

On to `C=C(C)[C@@H]1CC[C@]2(C)CC[C@]3(C)[C@H](CC[C@@H]4[C@@]5(C)CCCNC(C)(C)[C@@H]5CC[C@]43C)[C@@H]12`, for which the growth is 26.2% (inactive).

Regarding `CCCCC[C@H](O)C/C=C1/C(=O)C=C[C@@H]1C/C=C\CCCC(=O)OC`, the growth was 64.6% (inactive).

`O=C(Nc1cc(F)cc2cccnc12)c1cnc(N2CCOCC2)cn1`: the growth was 18.5% (inactive).

As for `COc1ccc(C/C(C)=C(\c2ccc(O)cc2)c2ccc(OCCN3CCCC3)cc2)cc1`, the growth was 124% (inactive).

On to `Fc1ccc2nc(-c3ccc(-c4noc(-c5ccc(Cl)cc5)n4)cc3)[nH]c2c1`, for which the growth was 110% (inactive).

With `COc1cnc2c(c1)C(=O)c1c-2n(CCCN2CCCC2)c(=O)c2cc(Cl)ccc12`, the growth was 50.4% (inactive).

As for `COC(=O)C1(C(=O)OC)C2C(=O)C3C(C21)C3(C(=O)OC(C)(C)C)C(=O)OC(C)(C)C` (stereo not given), the growth is 99.4% (inactive).

Regarding `CN(CC(=O)O)c1ccc(/C=C/c2ccnc3ccccc23)cc1`, the growth is -0.654% (active).

Regarding `COc1ccc2c(c1)/C(=C/c1sc(=S)n(Cc3ccco3)c1O)C=N2`, the growth was 3.03% (active).

For the molecule `COc1ccc2nc(Cl)c(/C=C3\CC(c4ccccc4)=NN(c4ccccc4)C3=O)cc2c1`, the growth is 74.9% (inactive).

As for `COc1ccc2[nH]c(C(=O)OCc3ccc4c(Br)cc(Br)c(O)c4n3)cc2c1`, the growth was -77.4% (active).

For the molecule `CN1CCN(Cc2ccc(NC(=O)c3cncc(C#Cc4cnc5[nH]ncc5c4)c3)cc2C(F)(F)F)CC1`, the growth was 40% (inactive).

Turning to `Oc1ccc(-c2[nH]c3ccccc3c2-c2nc3ccccc3o2)cc1`, the growth is 26.1% (inactive).

With `O=C(Nc1ccc(Cl)cc1)Nc1ccccc1CNc1nc(Nc2ccc(OCCN3CCCC3)cc2)ncc1Cl`, the growth is -57.4% (active).

As for `CC1C(=O)c2ccccc2CC1C(=O)O` (stereo not given), the growth was 118% (inactive).

As for `O=C(N/N=C/c1ccc(F)cc1)c1ccccc1Nc1cccc(C(F)(F)F)c1`, the growth was 83.9% (inactive).

For the molecule `CCn1c(SC)nnc1-c1cc2c([nH]c3ccccc32)c(-c2cccc(O)c2)n1`, the growth was -12.6% (active).

Regarding `O=C1OC2C(I)C3CC2C1C3c1ccccc1` (stereo not given), the growth was 91.5% (inactive).

On to `COc1ccc(C/C(C)=C(\c2ccc(Cl)cc2)c2ccc(OCCCN(C)C)cc2)cc1`, for which the growth is 59.7% (inactive).

Take `COc1ccc(Cn2c(Br)c3c(c2-c2cc(OC)c(OC)c(OC)c2)CCc2sc(NC(=O)c4ccc(OC)cc4)nc2-3)cc1`: the growth is 98.8% (inactive).

`COC(=O)Cc1nc(C#N)c(N(C)C)o1`: the growth is 97.8% (inactive).
